# Results published in PubChem BioAssay (NCATS).
# A number with no mark means an inactive call. Inconclusive results are not listed. The source made the active and inactive calls. Unless noted, calls come from the whole dose curve; as a rule, active = well fitted cell-killing curve with a large enough effect; inconclusive = small, poorly fitted or top-dose-only effect, or effect the other way; inactive = flat fitted curve, though single readings scatter.
# Tested on: not listed separately
# Test: qHTS assay for cell viability of HEK293 cells (AID 743288); note: nearly all actives have a fitted effect of over 50% in size; note: potency is the fitted concentration of half-maximal effect; for max response: % is set by controls: 0 for no effect and ±100 for the full control effect
# Conditions: ATP luminescence (CellTiter-Glo), 18 h; max response: stronger effect = lower value
# Procedure, shortened: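 HEK293 parental, 2,000 cells/well; ≥5 h pre-incubation 37 C; pintool compound addition; 18 h, 37 C; CellTiter-Glo 30 min RT; luminescence read.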
Structure (SMILES),max response [%],Potency
O=C(O)COc1ccc(Cl)cc1,-5.08,
Cc1ccc(-c2c(Cl)nc(C#N)n2S(=O)(=O)N(C)C)cc1,-15.9,
CCc1nn(C)c(C(=O)NCc2ccc(C(C)(C)C)cc2)c1Cl,-25.1,
CCC(CC)Nc1c([N+](=O)[O-])cc(C)c(C)c1[N+](=O)[O-],-2.98,
C1=Cc2cccc3cccc1c23,-13.5,
CCOP(=O)(OCC)Oc1ccc([N+](=O)[O-])cc1,-2.61,
CN(c1c(Br)cc(Br)cc1Br)c1c([N+](=O)[O-])cc([N+](=O)[O-])cc1C(F)(F)F,,39.8 µM (active)
O=[N+]([O-])c1cc(C(F)(F)F)c(Cl)c([N+](=O)[O-])c1Nc1ncc(C(F)(F)F)cc1Cl,,35.5 µM (active)
[CH3][Sn]([Cl])([Cl])[Cl],-18.6,
CCC[CH2][Sn]([CH2]CCC)([CH2]CCC)[O][Sn]([CH2]CCC)([CH2]CCC)[CH2]CCC,,31.6 µM (active)
CCC(C)(c1ccc(O)cc1)c1ccc(O)cc1,-0.148,
[Cu+2].[O-]c1cccc2cccnc12.[O-]c1cccc2cccnc12,,31.6 µM (active)
CCC(C)Nc1c([N+](=O)[O-])cc(C(C)(C)C)cc1[N+](=O)[O-] (centres undefined),-2.45,

# Tested on: not listed separately
# Test: qHTS assay for cell viability of the p53RE-bla HCT-116 cell line (AID 743292); note: nearly all actives have a fitted effect of over 55% in size; note: potency is the fitted concentration of half-maximal effect
# Conditions: p53RE-bla HCT-116 viability, ATP luminescence, 16 h; series mostly up to 95 µM
# Procedure, shortened: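 CellSensor p53RE-bla HCT-116 cells, 4,000/well, preincubated 5 h at 37 C, then exposed to compounds in DMSO for 16 h at 37 C. Viability read as CellTiter-Glo luminescence (intracellular ATP) after 30 min at room temperature.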
row,Structure (SMILES),Potency
1,O=C(O)COc1ccc(Cl)cc1,inactive
2,CCC(CC)Nc1c([N+](=O)[O-])cc(C)c(C)c1[N+](=O)[O-],inactive
3,C[Si](Cn1cncn1)(c1ccc(F)cc1)c1ccc(F)cc1,inactive
4,C1=Cc2cccc3cccc1c23,inactive
5,CCOP(=O)(OCC)Oc1ccc([N+](=O)[O-])cc1,inactive
6,CN(c1c(Br)cc(Br)cc1Br)c1c([N+](=O)[O-])cc([N+](=O)[O-])cc1C(F)(F)F,7.08 µM (active)
7,[CH3][Sn]([Cl])([Cl])[Cl],inactive
8,CCC[CH2][Sn]([CH2]CCC)([CH2]CCC)[O][Sn]([CH2]CCC)([CH2]CCC)[CH2]CCC,22.4 µM (active)
9,CCC(C)(c1ccc(O)cc1)c1ccc(O)cc1,inactive
10,[Cu+2].[O-]c1cccc2cccnc12.[O-]c1cccc2cccnc12,inactive

# Biological target: Nuclear receptor subfamily 1 group I member 2 (Rattus norvegicus) (UniProt Q9R1A7)
# Test: qHTS assay for small molecule activators of the rat pregnane X receptor (rPXR) signaling pathway (AID 651751; call rule not given here; note: 0% is about no effect)
# Conditions: rPXR reporter cells, luciferase (One-Glo), 24 h
# Sequence of Nuclear receptor subfamily 1 group I member 2 (Rattus norvegicus) (Q9R1A7 whole entry, looked up): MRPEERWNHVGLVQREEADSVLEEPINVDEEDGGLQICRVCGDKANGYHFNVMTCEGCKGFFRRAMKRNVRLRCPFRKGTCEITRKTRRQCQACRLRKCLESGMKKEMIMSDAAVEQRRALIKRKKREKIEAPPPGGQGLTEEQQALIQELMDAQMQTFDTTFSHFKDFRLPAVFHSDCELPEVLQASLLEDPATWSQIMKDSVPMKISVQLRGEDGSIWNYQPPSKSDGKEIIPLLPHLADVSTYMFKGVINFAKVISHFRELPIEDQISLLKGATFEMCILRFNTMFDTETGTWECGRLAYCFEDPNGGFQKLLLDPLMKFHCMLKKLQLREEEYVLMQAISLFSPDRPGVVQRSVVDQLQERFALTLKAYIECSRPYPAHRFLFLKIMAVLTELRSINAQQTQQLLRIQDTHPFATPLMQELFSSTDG
row,Structure (SMILES),max response [%]
1,O=C(O)COc1ccc(Cl)cc1,-5.77
2,C1=Cc2cccc3cccc1c23,3.17
3,CCOP(=O)(OCC)Oc1ccc([N+](=O)[O-])cc1,3.26
4,CN(c1c(Br)cc(Br)cc1Br)c1c([N+](=O)[O-])cc([N+](=O)[O-])cc1C(F)(F)F,-14.1
5,[CH3][Sn]([Cl])([Cl])[Cl],-7.26
6,CCC(C)(c1ccc(O)cc1)c1ccc(O)cc1,-0.68

# Tested on: not listed separately
# Test: qHTS assay for small molecule activators of the human pregnane X receptor (PXR) signaling pathway (AID 720659; call rule not given here; note: 0% is about no effect)
# Conditions: DPX-2 HepG2 CYP3A4-luciferase, 24 h; series mostly up to 92.3 µM
row,Structure (SMILES),outcome
1,O=C(O)COc1ccc(Cl)cc1,inactive
2,O=[N+]([O-])c1cc(C(F)(F)F)c(Cl)c([N+](=O)[O-])c1Nc1ncc(C(F)(F)F)cc1Cl,inactive
3,[CH3][Sn]([Cl])([Cl])[Cl],inactive
4,[Cu+2].[O-]c1cccc2cccnc12.[O-]c1cccc2cccnc12,inactive
5,O=C1c2ccccc2C(=O)N1SC(Cl)(Cl)Cl,inactive
